HEK293 tox = cytotoxicity counter-screen for GLP-1 receptor inverse agonists; HEK293 cAMP-luciferase reporter cells, luminescence, 24 h; Potency, µM (series often up to 38.3 µM), usual class: inhibitors; 410,000 compounds, 0.13% hits;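 further: loss of luciferase light is scored as toxicity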
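Seeding density was 200 cells/uL; after overnight-length (12 h) culture, 23 nL compounds went on for 24 h at 37 °C. Readout used a luciferase detection reagent, luminescence taken after 12 min at room temperature.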
GLP1R ag = agonists of human GLP-1 receptor | 380,000 compounds, 0.007% hits | Potency, µM (series often up to 45.6 µM), hits mostly activators | HEK293 GLP-1R CRE-luciferase, luminescence, 4-6 h; cells express a hypersensitive GLP-1R form
Target sequence (P43220 whole entry, looked up): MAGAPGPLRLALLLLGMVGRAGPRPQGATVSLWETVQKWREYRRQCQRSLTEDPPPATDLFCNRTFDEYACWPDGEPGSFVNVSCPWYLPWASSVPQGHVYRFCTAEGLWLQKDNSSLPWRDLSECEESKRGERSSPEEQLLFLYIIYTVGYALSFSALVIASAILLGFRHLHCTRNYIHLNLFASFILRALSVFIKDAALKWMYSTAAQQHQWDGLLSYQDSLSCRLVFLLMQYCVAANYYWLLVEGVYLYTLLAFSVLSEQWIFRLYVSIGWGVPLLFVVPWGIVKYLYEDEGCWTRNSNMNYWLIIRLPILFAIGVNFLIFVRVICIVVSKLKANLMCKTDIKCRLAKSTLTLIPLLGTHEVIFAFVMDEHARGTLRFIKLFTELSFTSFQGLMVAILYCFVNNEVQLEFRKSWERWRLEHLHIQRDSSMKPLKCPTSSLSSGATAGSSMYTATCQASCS
PTHR1 agonist = agonists of human PTHR1 parathyroid hormone receptor | HEK293 GP2 PTHR1 cells, GloSensor cAMP luminescence, 1 h | Potency, µM (series often up to 115 µM), hits mostly activators | Q03431 | AID 743266 | 410,000 compounds, 0.075% hits; further: nearly all actives have a fitted effect of over 55% in size
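HEK-293-derived GP2 cells expressing PTHR1 and a GloSensor cAMP reporter, 3,000/well, plated overnight, given luciferin plus IBMX (each 0.5 mM as added) for 1 h at 37 °C, then compound for 1 h at 37 °C. Luminescence was read after 15 min at room temperature.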
GLP1R inv ag = acts as inverse agonist at human GLP-1 receptor | P43220 | HEK293 GLP-1R CRE-luciferase, luminescence, 24 h; GLP-1R form is constitutively active | Potency, µM (doses to about 38.3 µM), most hits filed as inhibitors | 410,000 compounds, 1.6% hits; further: nearly all actives have a fitted effect of over 55% in size
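Readout was luciferase luminescence, measured 12 min after detection reagent at room temperature. Beforehand, GLP-1R reporter HEK293 cells had sat 12 h, then received compounds for 24 hr at 37 deg C.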
Of the large screens only hits and unclear results are named; the others gave an inactive call. This is a sample that favours compounds with a hit; in the whole collection about 1.7% have one here. The call rests on the fitted dose curve; in most records, active means well fitted curve in the direction sought with a large enough effect; inconclusive means small, poorly fitted or top-dose-only effect, or another doubt; inactive means no such curve, though single readings can be large; an effect the other way counts as inactive or inconclusive.

CCN(CC)CCNC(=O)CCc1c(C)nc2c(c(C)nn2-c2ccc(C)cc2)c1C	HEK293 tox inconclusive, GLP1R inv ag 1.6µM
CS(=O)(=O)N(CCc1ccccc1)CC(=O)N1CCCCCC1	none
CN1[C@@H]2CCC[C@@H]1CC(NC(=O)c1nn(C)c3ccccc13)C2 (some centres not stated)	none (no result: HEK293 tox, PTHR1 agonist, GLP1R inv ag)
CC1(c2ccc(OC(F)F)cc2)NC(=O)N(CC(=O)Nc2ccc(F)cc2)C1=O (configuration not stated)	GLP1R inv ag inconclusive
CCc1ccc(-c2n[nH]nc2C2=CC(=O)C[C@H](c3ccc(F)cc3)C2)cc1	GLP1R inv ag 8.91µM
C[C@H](NC(=O)c1nc[nH]c1C(=O)N[C@@H](CCCCNC(=O)OC(C)(C)C)C(=O)OC(C)(C)C)C(=O)OC(C)(C)C	GLP1R inv ag 10µM
Cc1cccn2c(=O)c(C(=O)NCc3ccccc3Cl)c(O)nc12	none (no result: GLP1R ag)
COc1ccc(C2c3c(n(C)c4ccccc34)C(=O)N2CC(=O)Nc2ccc(C)cc2Cl)cc1 (configuration not stated)	none (no result: GLP1R ag)
CC(C)Cn1c(=O)c(C(=O)NCc2ccc3c(c2)OCO3)c(O)c2ccccc21	GLP1R inv ag inconclusive
Cc1ccc2[nH]c3c(c2c1)CCCC3NCCO (configuration not stated)	GLP1R inv ag 10µM
CCCCCn1c(=N)n(CC(O)COc2cccc(C)c2)c2ccccc21 (configuration not stated)	HEK293 tox inconclusive, GLP1R inv ag 11µM (no result: GLP1R ag)
O=C1Nc2ccc(Br)cc2/C1=C/C1CC=CCC1 (configuration not stated)	GLP1R inv ag 4.5µM
O=C(Nc1ccc(Oc2cccc(C(F)(F)F)c2)nc1)c1ccco1	GLP1R inv ag inconclusive
CCCn1cc(S(=O)(=O)c2cc(C)ccc2C)c(=O)c2cc(F)c(N3CCOCC3)cc21	PTHR1 agonist inconclusive (no result: GLP1R ag)
S=C(Nc1ccc(Oc2ccccc2)cc1)NC1CCCCC1	GLP1R inv ag inconclusive
C[C@H]1COc2cc(N3CCC[C@H]3CO)ccc2S(=O)(=O)N1	none
CCOC(=O)Cn1c(=O)n(CC2CCCO2)c2nc(-c3ccccc3OC)nc(C(N)=O)c21 (configuration not stated)	none (no result: GLP1R ag)
S=C(Nc1ccc(Cl)c(Cl)c1)NC1CCN(Cc2ccccc2)CC1	HEK293 tox inconclusive, GLP1R inv ag 3.16µM
CC(C)(C)OC(=O)N1CCN(C(=O)c2[nH]cnc2C(=O)N[C@@H](Cc2ccccc2)C(=O)OCc2ccccc2)CC1	none
CSc1ccccc1NC(=O)C1(C)CCN1C(=O)CCC1CCCC1 (configuration not stated)	GLP1R inv ag inconclusive
O=C(Nc1ccc(S(=O)(=O)N2CCCCC2)cc1)C1CCN(C(=O)c2ccco2)CC1	GLP1R inv ag inconclusive
Nc1nc(N)c2cc(Sc3ccc4ccccc4c3)ccc2n1	HEK293 tox inconclusive, GLP1R inv ag 10µM
COc1cc(-c2nc(CN3CCN(C(=O)c4ccco4)CC3)c(C)o2)ccc1F	none
Oc1ccc(NCc2ccccc2OCc2ccccc2F)cc1	HEK293 tox inconclusive, GLP1R ag 11.2µM
O=C(CSc1nnc(CNc2ccc(F)cc2)n1-c1ccccc1)N1CCOCC1	none
Cc1ccc(NC(=S)NCc2ccccc2)cc1S(=O)(=O)N1CCCCC1	GLP1R inv ag 11µM
COc1ccc(-c2ccc(NC(=O)c3ccco3)cc2)nn1	GLP1R inv ag 7.1µM
CCC(C)N(C)Cc1cccc(C2(O)CCN(S(=O)(=O)c3ccc(F)c(C)c3)CC2)c1 (configuration not stated)	HEK293 tox inconclusive, GLP1R inv ag 2.5µM
CC(C)C(=O)NC(=S)Nc1ccc(S(=O)(=O)NC2CCCCC2)cc1	GLP1R inv ag 10µM
COc1ccc(C(C)=O)cc1CC(=O)Nc1cccc(S(=O)(=O)N2CCOCC2)c1	none
C[C@H](NC(=O)[C@@H]1CCCN1C(=O)[C@@H]1CCCN1C(=O)OC(C)(C)C)c1ccccc1	none
CC(=O)N(CCC(Cc1ccccc1)c1ccc2c(c1)OCO2)Cc1ccc(Cl)cc1 (configuration not stated)	HEK293 tox inconclusive, GLP1R inv ag 11µM
CCC(C(=O)Nc1ccccc1-c1ccccc1)c1ccccc1 (configuration not stated)	GLP1R inv ag 7.9µM
CCCn1c(NC(=O)c2ccc(C)cc2)nc2ccccc21	GLP1R inv ag inconclusive
Cc1ccccc1NC(=O)c1c(NC(=O)c2ccncc2)sc2c1CCC(C(C)(C)C)C2 (configuration not stated)	none (no result: GLP1R ag)
Cc1cccc(NC(=O)c2ccccc2NC(=O)c2ccco2)c1	GLP1R inv ag inconclusive
CCCCCCCCOc1ccccc1C(=O)Nc1ccc(C(=O)OCC[N+](C)(CC)CC)cc1	none (no result: HEK293 tox, PTHR1 agonist, GLP1R inv ag)
COCCn1c(C)cc(C(=O)COC(=O)c2cc3c(s2)CCC3)c1C	GLP1R inv ag inconclusive
COCCn1c(C)cc(C(=O)CSc2nnnn2C2CCCC2)c1C	GLP1R inv ag 2.2µM
COc1ccc(NC(=O)Nc2ccc(F)cc2)cn1	none
O=C(Nc1ccc(Cl)cc1)N1CCCN(c2ccc(C(F)(F)F)cc2[N+](=O)[O-])CC1	HEK293 tox inconclusive, GLP1R inv ag 2.8µM
Cc1ccc(S(=O)(=O)N2CCCCC2)cc1NC(=O)CCCOc1ccccc1	GLP1R inv ag 5.6µM
O=C(Nc1ccc(F)cc1)c1ccccc1Oc1ccc(C(F)(F)F)cc1[N+](=O)[O-]	HEK293 tox inconclusive, GLP1R inv ag 10µM
Nc1ccc2cc3ccc(N)cc3nc2c1	none (no result: HEK293 tox, PTHR1 agonist, GLP1R inv ag)
CCOC(=O)C1(Cc2cccc(Cl)c2)CCCN(C(=O)c2occc2C)C1 (configuration not stated)	GLP1R inv ag 11.2µM
O=C(COc1ccc2c(c1)C(=O)CC1(CCCCC1)O2)NCc1ccccc1	GLP1R inv ag 11µM
CC(C)Cn1c(CNC(=O)c2ccccc2)nc2ccccc21	GLP1R inv ag 14µM
Cc1ccccc1OCC(=O)N1N=C(C(F)(F)F)CC1(O)C(C)(C)C (configuration not stated)	HEK293 tox inconclusive, GLP1R inv ag 8.9µM
COc1ccc(Cl)cc1NC(=O)CN(c1cccc(C)c1C)S(=O)(=O)c1ccccc1	GLP1R inv ag inconclusive
COc1cc2ccccc2cc1C(=O)N/N=C/c1ccc2c(c1)OCO2	HEK293 tox inconclusive, GLP1R inv ag 6.31µM
O=C(CN1CCN(CC(=O)Nc2ccccc2F)CC1)Nc1ccc(Cl)c(C(F)(F)F)c1	GLP1R inv ag inconclusive (no result: GLP1R ag)
Cc1cc(=O)nc2c3ccccc3n(CC(=O)NC(C)c3ccc4c(c3)OCCO4)n12 (configuration not stated)	none
Cc1ccc(-n2ncc3c(N4CCCCCC4)ncnc32)cc1Cl	GLP1R inv ag inconclusive (no result: GLP1R ag)
Cc1ccc(Nc2c(-c3ccc(C)cc3)nc3c(C)cccn23)cc1	GLP1R inv ag 10µM (no result: GLP1R ag)
O=C(NCc1cccnc1)/C(=C\c1ccc(-c2cccc(Cl)c2)o1)S(=O)(=O)c1ccccc1	HEK293 tox inconclusive, GLP1R inv ag 2µM
O=C1CSC(=S)N1Cc1cccnc1	HEK293 tox inconclusive, GLP1R inv ag 2.8µM
O=C(c1cnc(N2CCN(c3ccccn3)CC2)c2ccccc12)N1CCN(c2cccc(Cl)c2)CC1	GLP1R inv ag 2.24µM
C/C(=N\Nc1ccc(F)cc1F)c1ccc(Br)s1	GLP1R inv ag 12.6µM
Cc1ncsc1C(=O)N1N=C2/C(=C/c3ccc(N4CCOCC4)cc3)CCCC2C1c1ccc(N2CCOCC2)cc1 (configuration not stated)	none
CN(C)S(=O)(=O)c1ccc(NC(=O)N2CCN(c3cccc(C(F)(F)F)c3)CC2)cc1	GLP1R inv ag 3.55µM
CSc1nc(Cl)c(Cc2ccc(OC(C)C)cc2)c(N2CCOCC2)n1	GLP1R inv ag 13µM
C=C(C(=O)c1ccccc1)C(NC(C)(C)C)c1ccccc1 (configuration not stated)	HEK293 tox 5µM, GLP1R inv ag 5µM
COc1cccc(CN2CCC2(C)C(=O)Nc2cccc(Oc3ccccc3)c2)c1OC (configuration not stated)	GLP1R inv ag inconclusive
